Compound activity: PubChem BioAssay, National Center for Advancing Translational Sciences (NCATS)
In the library only some 19% were active in any assay of this set; here they are far more common.
TDP1 block = inhibitors of human tyrosyl-DNA phosphodiesterase TDP1; hit rate 0.28% among 350,000; Potency, µM (titrated, usually from 130 µM), for the others: at the top dose activity change, negative = inhibition, actives largely listed as inhibitors; AID 485290; recombinant TDP1, AlphaScreen DNA substrate cleavage; Q9NUW8; also: potency is read from the fitted curve at half-maximal effect; % is scaled to controls: 0 for no effect and ±100 for the full control effect; nearly all actives have a fitted effect of over 40% in size
Target sequence (Q9NUW8 whole entry, looked up): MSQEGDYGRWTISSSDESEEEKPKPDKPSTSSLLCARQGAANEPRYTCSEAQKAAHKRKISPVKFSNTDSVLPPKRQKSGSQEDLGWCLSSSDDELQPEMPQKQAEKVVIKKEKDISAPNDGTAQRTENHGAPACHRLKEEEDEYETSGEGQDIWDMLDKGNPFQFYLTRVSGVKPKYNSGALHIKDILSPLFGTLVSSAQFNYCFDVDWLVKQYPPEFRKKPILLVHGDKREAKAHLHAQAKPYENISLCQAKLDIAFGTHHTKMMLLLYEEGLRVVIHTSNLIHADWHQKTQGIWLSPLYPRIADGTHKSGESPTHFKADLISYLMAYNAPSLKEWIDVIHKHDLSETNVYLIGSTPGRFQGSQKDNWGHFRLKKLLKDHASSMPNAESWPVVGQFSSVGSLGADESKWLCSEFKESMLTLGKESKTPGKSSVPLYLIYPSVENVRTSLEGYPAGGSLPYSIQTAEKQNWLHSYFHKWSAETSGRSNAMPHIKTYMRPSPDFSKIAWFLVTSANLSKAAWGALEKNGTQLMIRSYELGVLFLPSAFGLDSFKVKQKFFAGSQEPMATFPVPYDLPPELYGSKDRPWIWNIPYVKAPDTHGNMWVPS
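Recombinant E. coli-expressed Tdp1 (1 nM) preincubated with compound 15 min at RT, then 5'-biotin/3'-phosphotyrosine-FITC DNA substrate (15 nM) added for 5 min. AlphaScreen beads (10 ug/ml) added, 10 min RT; tyrosine-FITC cleavage read as signal loss.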
IL1B secr inh = inhibitors of inflammasome signaling (IL-1 beta secretion) | hit rate 4.7% among 360,000 | activity change, % at 57.5 µM | AID 743279 | THP-1 LPS/ATP IL-1B secretion, AlphaLISA, 16 h; hits give low values; in the data active = activity change below about -50%; inconclusive = mostly about -30% to -49%; also: % is scaled to controls: 0 for no effect and ±100 for the full control effect
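Secreted IL-1B measured by AlphaLISA bead assay after 16 h compound exposure of THP-1 cells; compounds (final up to 57.5 uM) added 1 h before LPS (250 ng/mL) and ATP (1.25 mM) stimulation; lower signal means less secretion.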
TDP1 cell CPT = growth inhibition of DT40 Tdp1-/-;hTDP1 cells with camptothecin (screen for TDP1 inhibitors); chicken DT40 Tdp1-/-;hTDP1 cells + 20 nM CPT, ATP luminescence, 48 h; Potency, µM (top dose mostly 46.2 µM), without a hit: top-dose activity change, negative = growth inhibition, usual class: inhibitors; hit rate 12% among 420,000; AID 686979; also: potency is read from the fitted curve at half-maximal effect; % is scaled to controls: 0 for no effect and ±100 for the full control effect; nearly all actives have a fitted effect of over 55% in size
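Chicken DT40 Tdp1-/- cells complemented with human TDP1, 400 cells/well, exposed to compounds plus 20 nM camptothecin for at least 48 h at 37 C; viability read as ATP content by CellTiter-Glo luminescence.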
HepG2 tox = counter-screen for TGF-b inhibitors: cytotoxicity in HepG2 cells. HepG2 CAGA-GFP viability, ATP luminescence, 18 h. Potency, µM (highest dose often 46.1 µM), for inactives: top-dose activity change, negative = cytotoxicity, actives largely listed as cytotoxic. hit rate 0.76% among 410,000. AID 588856; also: potency is read from the fitted curve at half-maximal effect
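HepG2 CAGA-GFP cells (1000/well, DMEM with 1% FBS) received compound, then TGF-beta at 500 pg/mL final, and were incubated 18 hours at 37 degrees C. Viability was read by CellTiter-Glo luminescence. Media-only wells were set as complete cell-killing and DMSO as no toxicity.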
DT40 TDP1 no CPT = qHTS for Inhibitors of human tyrosyl-DNA phosphodiesterase 1 (TDP1): qHTS in cells in absence of CPT | DT40 Tdp1-/- hTDP1 cells, no CPT, ATP luminescence, 48 h | hit rate 15% among 420,000 | Potency, µM (doses to about 46.2 µM), for the others: at the highest dose activity change, negative = growth inhibition, usual class: inhibitors; also: potency is read from the fitted curve at half-maximal effect; % is scaled to controls: 0 for no effect and ±100 for the full control effect; nearly all actives have a fitted effect of over 55% in size
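Luminescent ATP content (CellTiter-Glo) served as the growth readout. Knockout chicken DT40 cells expressing human TDP1 were exposed to compounds without camptothecin for a minimum 48 hr at 37 °C.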
TGFb inhibitor = inhibitors of TGF-b signaling; Potency, µM (titrated, usually from 46.1 µM), for the others: at the highest dose activity, negative = inhibition, hits mostly inhibitors; hit rate 1.2% among 410,000; HepG2 CAGA-GFP TGF-b/SMAD3 reporter, GFP fluorescence, 18 h; TGF-beta stimulated, 500 pg/mL final; also: potency is read from the fitted curve at half-maximal effect; % is scaled to controls: 0 for no effect and ±100 for the full control effect; nearly all actives have a fitted effect of over 65% in size
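Inhibition of TGF-beta-driven CAGA-GFP reporter expression in HEPG2 cells is measured by cellular GFP fluorescence after 18 h stimulation with 500 pg/mL recombinant TGF-beta in 1% FBS medium at 37 degrees C.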
Active calls of the source: *; i = inactive; ? = inconclusive; / = not tested or not shown; [ ] = remark or other dose. Unless noted, calls follow the shape of the dose curve; as a rule, active = well fitted curve in the direction sought with a large enough effect; inconclusive = small, poorly fitted or top-dose-only effect, or another doubt; inactive = no such curve, though single readings can be large; an effect the other way counts as inactive or inconclusive.

SMILES	TDP1 block	IL1B secr inh	TDP1 cell CPT	HepG2 tox	DT40 TDP1 no CPT	TGFb inhibitor
CC(=O)N1CCN(Cc2cc(=O)oc3ccccc23)CC1	/	14.3	7.3%	-28.2%	2.8%	-0.3%
COc1cc(O)c(CCC(=O)c2cc(OC)c(OC)c(OC)c2)c(OC)c1	5.3%	9.4	20.6µM*	3.4%	14.6µM*	-13.6%
Cc1ccccc1OCC(=O)NCC(=O)OCC(=O)c1ccc(-c2ccccc2)cc1	1.4%	/	-0.6%	2.6%	?	14.3%
O=C(/C=C\c1ccc2c(c1)OCO2)CC1(O)C(=O)Nc2ccccc21 (configuration not stated)	4.3%	-101.4*	?	1.2%	?	?
O=C(NC1CCCc2ccccc21)C1CCN(c2nnc(-n3cccc3)s2)CC1 (configuration not stated)	5.2%	-25.8	23.1µM*	-59.1%	?	?
CC1CC(C)CN(C(=O)COC(=O)/C=C/c2cccc([N+](=O)[O-])c2)C1 (configuration not stated)	-2.3%	-14.3	-5.8%	0.0%	-5.2%	-7.4%
N#Cc1ccc(NC(=O)COc2ccccc2C(=O)Nc2ccccc2)cc1	/	/	11.2µM*	-13.0%	?	-8.9%
COc1ccc(-c2nc(CSCC(=O)NCc3ccccc3Cl)c(C)o2)cc1OC	6.9%	/	?	-24.1%	?	?
O=C1OC(CN(Cc2ccccc2)Cc2ccccc2)CN1N=Cc1ccc([N+](=O)[O-])o1 (configuration not stated)	/	-0.6	16.4µM*	-6.6%	9.2µM*	-5.4%
CCOCCOC(=O)C1=C(C)NC(=O)NC1c1cc2c(cc1Br)OCO2 (configuration not stated)	3.0%	-17.0	-3.1%	11.0%	6.7%	-0.9%
COc1ccc(-c2nc(SCC(=O)NCCCc3ccccc3)n[nH]2)cc1	5.4%	/	16.4µM*	-10.3%	20.6µM*	0.0%
COc1ccc(OC)c(S(=O)(=O)N/N=C\c2c[nH]c3ccccc23)c1	6.3%[56.1 µM]	i	18.4µM*	0.5%	9.2µM*	0.0%
NC[C@@H]1O[C@H](C23CC4CC(CC(C4)C2)C3)Cc2c1ccc(O)c2O	18.9%[56.1 µM]	-24.6	23.1µM*	-55.8%	23.1µM*	-20.5%
COc1cc(C=O)ccc1Oc1nc(Nc2ccc(F)cc2F)nc(N2CCOCC2)n1	4.9%	-56.3*	?	-5.3%	?	-5.0%
Cc1cccc(N2CCN(C(=O)C3CCN(S(=O)(=O)Cc4ccccc4)CC3)CC2)c1C	11.4%	/	7.31µM*	17.8µM*	9.2µM*	?
Cc1nn(CC(=O)NCCCN2C(C)CCCC2C)c(=O)c2cc3occc3n12 (configuration not stated)	0.4%	-23.9	-18.5%	-0.7%	28.4%	2.5%
CCOc1ccc(-c2cc(-c3nc(-c4ccc(OC)c(OC)c4)no3)[nH]n2)cc1	0.0%	/	16.4µM*	-17.2%	6.51µM*	21.7%
CN1C(=O)Cc2cc(S(=O)(=O)CCC(=O)Nc3ccc(OC(F)(F)F)cc3)ccc21	0.0%	/	4.6%	0.0%	-7.8%	?
Nc1nonc1C(=O)NCCNCc1ccccc1F	-4.2%	/	/	-23.3%	/	21.9%
Cc1ccc(CC(=O)Nc2cccc([N+](=O)[O-])c2)cc1	4.3%	-3.0	-22.7%	2.3%	?	-15.1%
O=[N+]([O-])c1cccc(-c2nnc3n2CCCCC3)c1	10.5%	-16.8	-5.0%	0.6%	-11.4%	11.9%
CCOc1ccc(NC(=S)Nc2ccccc2C2CC2)cc1	-1.2%	-13.0	5.8µM*	-28.8%	4.11µM*	-24.0%
CCC(CC)C(=O)Nc1cccc(C(=O)Nc2ccc(S(N)(=O)=O)cc2)c1	0.0%	8.7	-6.3%	-2.0%	-10.6%	1.3%
CCCN(CCC)C(=O)Cn1c(=O)n(-c2ccc(C)cc2)c(=O)c2ccc(C(=O)NCc3ccccc3Cl)cc21	0.0%	/	?	-28.0%	?	-9.3%
CNC(=O)[C@]1(C(F)(F)F)C[C@H](CCC2CCCCC2)CCCO1	6.8%	/	/	-21.8%	/	?
SMILES	TDP1 block	IL1B secr inh	TDP1 cell CPT	HepG2 tox	DT40 TDP1 no CPT	TGFb inhibitor
O=S(=O)(c1ccccc1)N1CCN=C1SCc1ccc(Cl)cc1	/	7.9	?	-19.7%	18.4µM*	-2.7%
O=C1CN(C(=O)c2ccccc2)C(c2ccccc2)c2cc(Cl)ccc2N1 (configuration not stated)	/	5.2	5.1%	-5.6%	?	0.8%
COc1ccc(C(=O)Nc2ccccc2-c2nc3ccccc3s2)cc1OC	-4.5%	/	?	9.2%	?	-2.4%
Cc1cc(=O)oc2ccc(OCC(=O)N3CCC(C)CC3)cc12	0.0%	-11.8	?	1.2%	25.9µM*	-15.3%
Cc1cc(C)c2nc(C(F)(F)F)c(C#N)c(N)c2c1	5.1%	34.8	?	-17.0%	?	2.6%
Cc1cc(Nc2nc3ccccc3nc2Cl)n(-c2ccc([N+](=O)[O-])cc2)n1	6.6%	-86.7*	18.4µM*	-28.7%	13µM*	?
O=C(NCc1ccccc1)C(c1ccccc1F)n1c(=O)c(-c2cc3ccccc3[nH]2)nc2ccccc21 (configuration not stated)	/	67.7	?	/	?	/
CCc1ccc(N2CN(CCc3ccccc3)CNC2=S)cc1	2.6%	18.0	?	-58.2%	29.1µM*	?
CC(C)=CCC12Oc3cc(O)ccc3C1(O)Oc1cc3c(c(O)c1C2=O)C=CC(C)(C)O3 (configuration not stated)	/	-1.2	25.9µM*	-96.4%	?	?
CCc1ccc(S(=O)(=O)c2nnn3c2nc(Nc2ccc(C)c(Cl)c2)c2sccc23)cc1	0.0%	/	?	1.5%	-16.9%	41.4%
CCC(C(=O)Nc1ccccc1OC)n1c(C(=O)OC)cc2ccsc21 (configuration not stated)	2.0%	-57.0*	20.6µM*	-19.4%	?	?
